KDM5B inh: KDM5B demethylase inhibition; AID 1347165; Q9UGL1; KDM5B demethylase, FDH-coupled NADH fluorescence (FDH is formaldehyde dehydrogenase); Potency, µM (doses to about 57.7 µM), usual class: inhibitors; 220,000 compounds, 2.6% hits; active = well fitted inhibition curve with a large enough effect; also: nearly all actives have a fitted effect of over 70% in size
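Here, H3K4me3 peptide (12.5 µM in substrate mix) is demethylated by KDM5BΔAP, 200 nM final, after 10 min compound exposure. Formaldehyde product is coupled through FDH (0.25 U/mL in mix) to NADH fluorescence; 30-min ΔRFU feeds dose-response curves.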
Each line names hits and unclear results; the compound was inactive in the other large screens. This excerpt belongs to a sample that is enriched for hits.

COc1cc2c(cc1OCc1ccccc1)NC(=O)C21CCN(c2ncc(F)cn2)CC1	KDM5B inh 32µM
Cc1nc(-c2ccccc2Br)cc([C@H]2CN3CC[C@H]2C[C@@H]3CNC(=O)c2ccc(C(C)(C)C)cc2)n1	none
CC[C@H]1CN2CC[C@H]1C[C@@H]2CNC(=O)Nc1ccc(Br)cc1	none
Cc1nc(-c2ccccc2)cc([C@H]2CN3CC[C@H]2C[C@@H]3CN(Cc2ccco2)Cc2ccco2)n1	none
COc1cc2c(cc1OCC1CC1)NC(=O)C21CCN(c2nccs2)CC1	none
CC[C@H]1CN2CC[C@H]1C[C@@H]2CNCc1ccc(SC)cc1	none
COc1cc2c(cc1Oc1ccccc1)NC(=O)C21CCN(c2ncc(F)cn2)CC1	KDM5B inh 32µM
COc1cc2c(cc1OC1CCCC1)NC(=O)C21CCN(C(=O)c2ccccc2)CC1	none
COc1ccc(-c2cc([C@H]3CN4CC[C@H]3C[C@@H]4CNC(=O)C(C)(C)C)n(C)n2)cc1OC	none
COc1cc2c(cc1Oc1ccccc1)NC(=O)C21CCN(c2cnccn2)CC1	KDM5B inh 32µM
O=C1NCCCCCCN(Cc2cccnc2)[C@H]2CCC[C@@H]12	KDM5B inh 7.94µM
COc1ccc(-c2cc([C@H]3CN4CC[C@H]3C[C@@H]4CNC(=O)c3cccs3)nc(C)n2)cc1OC	KDM5B inh 28µM
Cc1cc2c(c(=O)o1)C1(C(=O)Nc3ccccc31)C(C(=O)OCc1ccccc1)=C(N)O2 (centres undefined)	none
Cn1nc2n(c1=O)CCC(NC(=O)c1nn(C)c3ccccc13)CC2 (centres undefined)	KDM5B inh 17.8µM
CC[C@H]1CN2CC[C@H]1C[C@@H]2COC(=O)Nc1ccc(C(C)(C)C)cc1	KDM5B inh 28.2µM
CC(C)CN1Cc2ccccc2-n2ccnc2C12CCN(C(=O)c1ccn[nH]1)CC2	none
COc1cc2c(cc1OCc1ccccc1)N(C(=O)c1ccccc1OC)CC21CCN(C)CC1	none
Cc1nc(-c2ccccc2Br)cc([C@H]2CN3CC[C@H]2C[C@@H]3CNC(=O)c2ccc(N(C)C)cc2)n1	none
C#C[C@H]1CN2CC[C@H]1C[C@@H]2CNC(=O)Nc1cc(OC)cc(OC)c1	none
COc1cc2c(cc1OCC1CC1)NC(=O)C21CCN(c2nccc(C(F)(F)F)n2)CC1	KDM5B inh 22µM
COc1ccc(-c2cc([C@H]3CN4CC[C@H]3C[C@@H]4CNC(=O)CSCC(=O)O)nc(C)n2)cc1OC	KDM5B inh 32µM
O=c1c(-c2cccs2)ccc2n1C[C@H]1C[C@@H]2CN(C2CCOCC2)C1	KDM5B inh 35.5µM
O=C(Nc1ccc2c(c1)OCCO2)N1[C@H]2CC[C@@H]1c1cncnc1C2	none
CN(Cc1ccccc1)Cc1cn(C[C@H]2C[C@@H]3CCN2C[C@@H]3C(=O)Nc2ccccc2)nn1	none
COCC1CN(C(=O)N(C)C)CC12CCNCC2 (centres undefined)	none
N#Cc1cccc(NC(=O)NC[C@H]2C[C@@H]3CCN2C[C@@H]3CN2CCCCC2)c1	none
CN1CCC(C(=O)N2C3CCC2CN(Cc2cccnc2)C3)CC1	none
NCCCN1CCN(Cc2ccccc2)CC1	none
O=C(CN1CC=C(c2ccccc2)CC1)N(C1CCCC1)C1CCS(=O)(=O)C1 (centres undefined)	none
COc1cc2c(cc1OCc1ccncc1)NC(=O)C21CCN(Cc2ccccc2)CC1	none
O=C(c1ccncc1)N1CC2CCC(C1)N2Cc1ccccc1	none
Cc1ccc(NC(=O)c2cn(C)c3ccccc23)c2cccnc12	none
O=C1CC2CCN(Cc3ccccn3)CC2CCN1 (centres undefined)	none
COc1cc2c(cc1Oc1ccccc1)NC(=O)C21CCN(C(=O)c2ccccc2)CC1	none
CN1CCN(C(=O)Cc2c[nH]c3ncc(-c4ccc([S+](C)(=O)[O-])cc4)cc23)CC1	none
C#C[C@H]1CN2CC[C@H]1C[C@@H]2CNCc1ccc(OC)cc1	none
Cc1noc(C)c1COc1ccc(CC(=O)N(CCC#N)CCN2CCOCC2)cc1	none
NCCc1ccc(OCc2ccccc2)cc1	none
COc1cc2c(cc1Oc1ccccc1)NC(=O)C21CCN(C(=O)c2cnccn2)CC1	none
O=C(NC1CC1)[C@H]1CN2CCC1C[C@@H]2Cn1cc(CCO)nn1 (some centres undefined)	none
COc1cccn(CC(=O)N2CCN(C)C3(CCNCC3)C2)c1=O	KDM5B inh 13µM
COc1cc2c(cc1Oc1ccccc1)NC(=O)C21CCN(Cc2ccccn2)CC1	none
Cc1nc(-c2ccc(C(F)(F)F)cc2)cc([C@H]2CN3CC[C@H]2C[C@@H]3CNC(=O)CCCC(=O)O)n1	none
COc1cccc([C@H]2CN(C(=O)c3cnc(C)cn3)[C@@H]3C4CCN(CC4)[C@H]23)c1	none
Cc1ccc(CC(=O)N2CCN(C3CCN(Cc4cccnc4)C3=O)CC2)cc1 (centres undefined)	none
Cc1ccc(NC(=O)CN2CCN(C(=O)Cc3c[nH]c4ccccc34)CC2)cc1	none
COc1ccc(-c2cc3c(cn2)CN(C)CCN3)cc1OC	KDM5B inh 35.5µM
COc1ccc(-c2cc([C@H]3CN4CC[C@H]3C[C@@H]4CNC(=O)c3ccc(C(C)(C)C)cc3)n(C)n2)cc1OC	none
Cn1nc(-c2ccc3ccccc3c2)cc1[C@H]1CN2CC[C@H]1C[C@@H]2CNS(=O)(=O)c1cccs1	none
O=C(c1ccccc1)N1C[C@@H]2C[C@H](C1)c1ccc(-c3cncnc3)c(=O)n1C2	KDM5B inh 39.8µM
COc1ccc(-c2cc([C@H]3CN4CC[C@H]3C[C@@H]4COC(=O)NC(C)C)n(C)n2)cc1	none
Cc1cc(OS(C)(=O)=O)c2c3c(c(=O)oc2c1)CCCC3	none
COc1ccccc1CC(=O)N1CCN(C2CCN(C)C2=O)CC1 (centres undefined)	none
Cc1cncc(N2CC3CCC(C2)N3CC(F)(F)F)c1	none
COc1cc2c(cc1OC1CCCC1)NC(=O)C21CCN(Cc2cccc(O)c2)CC1	none
COc1ccc(N2CC3CCC(C2)N3CC(F)(F)F)cn1	KDM5B inh 56.2µM
CSc1cccc(NC(=O)NC[C@H]2C[C@@H]3CCN2C[C@@H]3CN2CCC(Cc3ccccc3)CC2)c1	none
Cc1nc(C2CCCC2)cc([C@H]2CN3CC[C@H]2C[C@@H]3CNC(=O)CCCC(=O)O)n1	none
O=C(c1cccs1)N1[C@H]2CC[C@@H]1c1cnc(-c3ccc(F)cc3)nc1C2	none
O=C(O)c1cn(C2CCCCCC2)nn1	none
CN1CCCC(C(=O)N2C3CCC2CN(Cc2cccnc2)C3)C1 (centres undefined)	none
CC[C@H]1CN2CC[C@H]1C[C@@H]2COC(=O)Nc1ccccc1	none
O=C1NC2(CN(Cc3cccnc3)C2)Oc2ccccc21	none
COc1ccc(-c2cc([C@H]3CN4CC[C@H]3C[C@@H]4COC(=O)NC3CCCCC3)nc(C)n2)cc1	none
CC(N)Cc1ccc2oc3ccccc3c2c1 (centres undefined)	none
COc1ccc(-c2cc([C@H]3CN4CC[C@H]3C[C@@H]4CNC(=O)Nc3ccccc3)n(C)n2)cc1OC	none
COc1ccc2c(c1)C1(CCN(C(=O)COc3ccc(Cl)cc3)C1)C(=O)N2C (centres undefined)	none
Cc1nc(-c2ccc(N(C)C)cc2)cc([C@H]2CN3CC[C@H]2C[C@@H]3COC(=O)NC(C)C)n1	KDM5B inh 28.2µM
Cc1ccc(C(=O)NC[C@H]2C[C@@H]3CCN2C[C@@H]3c2cc(-c3ccccc3Br)nc(C)n2)cc1	none
CCCn1c(C)c(C(=O)NCC2CC2)c2cc(OC)ccc21	none
Cc1nc(-c2ccc(F)cc2)cc([C@H]2CN3CC[C@H]2C[C@@H]3CNS(=O)(=O)Cc2ccccc2)n1	none
